According to PubChem BioAssay AID778 (Sanford-Burnham Center for Chemical Genomics, 2007):
Screen size: about 96,000 compounds; about 20,000 (21%) were called active. A selection follows. Values without a mark were called inactive.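 The calls were made as follows: active = CYP2C19 inhibition above a set limit at 5 µM in the primary screen (cut at about 50% in these data); inactive = the rest.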

biological target: Cytochrome P450 2C19 (Homo sapiens) (UniProt P33261); experiment: blockers of cytochrome P450 2C19 activity – biochemical, luminescence, ADME assay, primary screen (AID 778); details: CYP2C19 Supersomes, luciferin-H EGE luminescence, 30 min; at 5 µM; stronger effect = higher value;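 also: plate controls were negative control wells for no effect and 2.5 mM tranylcypromine positive control for full effect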
Sequence (P33261 whole entry, looked up): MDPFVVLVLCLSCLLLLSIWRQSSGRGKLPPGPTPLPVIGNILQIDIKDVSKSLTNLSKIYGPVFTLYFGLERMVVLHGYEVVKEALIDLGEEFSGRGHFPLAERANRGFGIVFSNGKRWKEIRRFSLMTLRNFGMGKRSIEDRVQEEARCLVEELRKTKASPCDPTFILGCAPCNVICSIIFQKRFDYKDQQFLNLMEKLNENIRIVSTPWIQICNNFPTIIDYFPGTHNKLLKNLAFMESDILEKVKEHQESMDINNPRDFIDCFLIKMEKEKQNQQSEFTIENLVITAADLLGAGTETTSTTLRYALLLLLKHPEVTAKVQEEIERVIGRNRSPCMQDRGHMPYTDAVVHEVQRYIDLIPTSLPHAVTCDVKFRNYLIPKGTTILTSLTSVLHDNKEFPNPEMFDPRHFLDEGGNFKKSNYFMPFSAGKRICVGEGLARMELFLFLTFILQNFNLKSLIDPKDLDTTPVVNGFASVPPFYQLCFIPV

| SMILES | inhibition |
| --- | --- |
| CN(C)c1ccnc2sc3c(=O)n(Cc4ccccc4)cnc3c12 | 27.4% |
| O=C(Nc1ccc(-n2ccnc2P(=O)(O)c2ccccc2)cc1)c1ccccc1Br | 96.9% (active) |
| Cc1ccc(N2CCN(C3=NC(=O)/C(=C\c4cccs4)S3)CC2)cc1 | 4.4% |
| CCOC(=O)CSc1nc2c(sc(=S)n2CCc2ccccc2)c(=O)n1Cc1ccco1 | 20.9% |
| CCC(C)NC(=O)N[C@@H](CCSC)C(=O)O (stereo partly specified) | -1.9% |
| O=c1cc(Cn2nnc(-c3ccc(Cl)cc3)n2)nc2sccn12 | 65.5% (active) |
| COc1ccc(-c2nn3c(-c4ccccc4)nnc3s2)cc1OC | 0.9% |
| CC(C)c1cc(C(=O)O)on1 | -10.8% |
| CCOC(=O)N1CCC(O)(c2cc(C)c(C)cc2C)CC1 | 43.5% |
| CCOc1[nH]n(-c2ccc(Cl)cc2)c(=O)c1C=Nc1ccc(O)cc1 | 13.5% |
| O=c1nc(N2CCOCC2)nc2n1CCO2 | 1.1% |
| Cc1sc2c(c1C)c(=O)n(-c1ccccc1)c1nncn21 | -7.8% |
| O=C(CSCc1c(Cl)cccc1Cl)NN1C(=O)c2ccccc2C1=O | 43.5% |
| CCCN1Cc2cccc(C(=O)Nc3ccc(S(=O)(=O)N4CCCCCC4)cc3)c2C1=O | 18.8% |
| COc1ccccc1NC(=O)CN1CCN(S(=O)(=O)c2ccc(Br)cc2)CC1 | 34% |
| COc1ccccc1C(=O)NN1C(=O)C2C3C=CC(O3)C2C1=O (stereo unspecified) | -6.1% |
| CC(O)CN(Cc1ccc(Cl)cc1)CC(C)O (stereo unspecified) | -2.3% |
| CCOC(=O)CNC(=O)CSc1nnnn1-c1cc(C)ccc1C | 13.5% |
| CCCC(=O)Nc1nc2ccc(NC(=O)c3cccnc3)cc2s1 | 16.4% |
| O=[N+]([O-])c1ccc(Oc2ccc(F)cc2Br)c2ccncc12 | 31% |
| COc1cccc(C(=O)c2cc3ccc(O)cc3oc2=O)c1 | 83.3% (active) |
| CC/C(=N/Nc1ccccc1)c1cnnc(SC)n1 | -2.6% |

| SMILES | inhibition |
| --- | --- |
| CCOc1cc(CN2CCN(C(=O)CC(C)C)CC2)ccc1OC | -10.6% |
| CCOC(=O)C1C(=O)C=C(c2ccc(OC)cc2)CC1c1ccco1 (stereo unspecified) | 28.1% |
| O=C(/C=C/Nc1ccccc1OC(F)(F)F)C(F)(F)F | 18% |
| C/C(=C\C(=O)c1cccnc1)Nc1ccc(C)c(C)c1 | 37.2% |
| Cc1cc(C(=O)CSc2nc(N)cc(=O)[nH]2)c(C)n1CCc1ccc(Cl)cc1 | 37% |
| CCCC(=O)Nc1cccc(-c2cn3ccsc3n2)c1 | -11.8% |
| CCn1c(=O)cc(OCC(=O)NCCCN2CCN(c3cccc(Cl)c3)CC2)c2ccccc21 | 26.7% |
| Cc1nnc(OCC(=O)NCCC2=CCCCC2)c2ccccc12 | 55.2% (active) |
| COc1ccc(Cc2nnc(SC)[nH]c2=O)cc1 | -4.5% |
| Cc1ccc(-c2cc(C(=O)N/N=C/C=C/c3ccco3)c3ccccc3n2)cc1C | -4.3% |
| COc1ccc(N(CC(=O)N/N=C/c2cccc3c2OCCO3)S(=O)(=O)c2ccc(NC(C)=O)cc2)cc1 | 33.4% |
| COc1cccc(C2/C(=C(/O)c3ccncc3)C(=O)C(=O)N2CCCN(C)C)c1 (stereo unspecified) | -12.6% |
| CC1=C(C(N)=O)C(c2sccc2C)n2nnnc2N1 (stereo unspecified) | 7.6% |
| Cc1cccc(-c2noc(-c3ccc(F)cc3)n2)c1 | 32.6% |
| CC(=O)c1c(C)[nH]c(C(=O)NCCCN2CCCC2)c1C | -10.9% |
| COc1cc(C2C(C(=O)c3ccc(C)o3)=C(O)C(=O)N2Cc2cccnc2)ccc1O (stereo unspecified) | -12.6% |
| CCN(CC)CCn1c2ccc(Cl)cc2c2nc(C)sc21 | 49.4% |
| O=C(Cc1cccs1)N1CCCC(c2nc(-c3ccc(S(=O)(=O)N4CCCC4)cc3)no2)C1 (stereo unspecified) | 7.4% |
| Cc1c(Br)c([N+](=O)[O-])nn1C(C)C(=O)Nc1nccs1 (stereo unspecified) | 37.1% |
| COc1ccc(NC(=O)c2sccc2SCC#N)cc1 | 24.1% |
| c1coc(CNc2ncnc3ccccc23)c1 | -3.8% |
| CC(=O)N1CCN(C(=O)Nc2cccc(C(F)(F)F)c2)CC1 | 8.1% |

| SMILES | inhibition |
| --- | --- |
| COc1ccc(C(=O)Cc2cnn(-c3ccccc3)c2)c(O)c1 | 24.9% |
| COc1ccc(S(=O)(=O)N2CCCCC2)cc1Br | 92% (active) |
| CSc1ccc(S(=O)(=O)Nc2cccc(F)c2)cc1 | 99.4% (active) |
| Cc1ccc(C(=O)CS(C)(=O)=O)cc1 | 1% |
| CCOC(=O)c1[nH]c2ccc(C)cc2c1N=C(C)N(C)C | -13% |
| Cc1cc(C)c2nc(NC(=O)C3CCCO3)sc2c1 (stereo unspecified) | 14.4% |
| N#Cc1c(C(F)(F)F)cc(-c2ccccc2)nc1SCC(=O)N1CCOCC1 | 0% |
| CCN(CC)CCNC(=O)C1c2ccccc2C(=O)N(C)C1c1cn(C)c2ccccc12 (stereo unspecified) | -5.9% |
| CCCCOC(=O)c1[nH]c(C)c(C(=O)OC)c1C | 81.6% (active) |
| Cc1ccc(S(=O)(=O)N2CCCC2C(=O)NCc2ccco2)cc1 (stereo unspecified) | 81.7% (active) |
| Cc1ccc(CCNC(=O)C2CCN(S(=O)(=O)N3CCCC3)CC2)cc1 | 12.2% |
| CC1=CC(C)(C)NC(=S)N1c1ccccc1 | 58.1% (active) |
| Cc1ccsc1C(=O)OCC(=O)c1cc(C)n(CC2CCCO2)c1C (stereo unspecified) | 54.4% (active) |
| CC(C)Oc1ccc(C(=O)Nc2cc(=O)n(C)c(=O)n2C)cc1 | 12.2% |
| CC(C)(C)c1csc(NC2=NS(=O)(=O)c3ccccc32)n1 | 0.4% |
| COc1ccccc1NC(=O)COc1ccc(C(=O)OCC(=O)N(C(C)C)C(C)C)cc1OC | 56.4% (active) |
| COc1ccc(-c2noc(-c3cccc(OC)c3OC)n2)cc1OC | 22.7% |
| O=C(CN(CC1CCCO1)C(=O)CNS(=O)(=O)c1ccccc1)NCc1ccccc1 (stereo unspecified) | 4.5% |
| O=C(Nc1sc2c(c1-c1nc3ccccc3[nH]1)CCCC2)C1CC1 | 9.4% |
| Cn1c(C(=O)NCCc2ccsc2)cc2c(=O)n(C)c3ccccc3c21 | 11.7% |
| CC1(C)SC2c3ccccc3C(=O)N2[C@@H]1C(=O)NCc1ccco1 (stereo partly specified) | 62.8% (active) |
| CC1=NN(c2cccc(Cl)c2)C(=O)C12CC(C)=C(C)CS2 (stereo unspecified) | 90% (active) |
